The values below come from PubChem BioAssay (NCATS).

Records with an inconclusive call do not appear. Unmarked numbers belong to inactive results. The source made the active and inactive calls. Calls follow the shape of the dose curve; as a rule, active = well fitted curve in the direction sought with a large enough effect; inconclusive = small, poorly fitted or top-dose-only effect, or another doubt; inactive = no such curve, though single readings can be large; an effect the other way counts as inactive or inconclusive. *1 amine or outer side, *2 acyl side, *3 side chain or, on linkers, in order; H or OH if unused. Where a SMILES comes first, the peptide text is derived from it. Bridges are numbered along the chain shown (N, C = ends). [ ]: non-standard residue; d: D form. The star is where a group is joined. ξ: configuration not given here. X10 = NC1=NCCC(C(N[*:1])C(=O)[*:2])N1; ΔAla(3-NHCONH2) = NC(=O)NC=C(N)C(=O)O; ξβ3hOrn = NCCCC(N)CC(=O)*; Dap = NC[CH](N)C(=O)O

Assay [1] is described as follows: Primary qHTS for inhibitors of nuclear receptor binding SET domain protein 2 (NSD2) in an isogenic RCH-ACV NSD2 p.E1099K mutant (9B) (AID 1645876).
The nature of assay [2]: Primary qHTS for inhibitors of nuclear receptor binding SET domain protein 2 (NSD2) in an RCH-ACV wild type WT cells (2C) (AID 1645877).
% is scaled to controls: 0 for no effect and ±100 for the full control effect; potency is read from the fitted curve at half-maximal effect.
Also: nearly all actives have a fitted effect of over 70% in size.

Turning to `CO[C@@H]1[C@@H](OC)[C@H](C)[C@@](O)(CC(=O)O)O[C@H]1[C@H](C)[C@H]1O[C@@]2(CC[C@@](C)([C@H]3CC[C@@](C)([C@@H]4O[C@@H]([C@H]5O[C@](C)(O)[C@H](C)C[C@@H]5C)C[C@@H]4OC4C[C@H](OC)[C@@H](OC)[C@H](C)O4)O3)O2)C[C@H](O)[C@H]1C` (stereo partly specified), the Potency in assay [1] was 0.596 µM (active); in assay [2], 0.531 µM (active).

Turning to `CC(C)C(C)(C)C(C)(C)C(C)(C)S`, the Potency result in assay [1] was “inactive”.

Consider `Cc1ncc([N+](=O)[O-])n1C`, for which the Potency result in assay [1] and in assay [2] was “inactive” each time.

`COc1ccc(CCC(C)=O)cc1`: the Potency entry in assay [1] and in assay [2] was “inactive” throughout. Regarding `CN1[C@@H]2CC[C@H]1CC(NC(=O)n1c(=O)[nH]c3ccccc31)C2` (stereo partly specified), the Potency result in assay [1] and in assay [2] was “inactive” in each case. For the molecule `CNC(=O)c1c(I)c(NC(C)=O)c(I)c(C(=O)O)c1I`, the Potency result in assay [1] and in assay [2] was “inactive” each time. With `O=C(OCC(COC(=O)c1cccnc1)(COC(=O)c1cccnc1)COC(=O)c1cccnc1)c1cccnc1`, the Potency result in assay [1] and in assay [2] was “inactive” throughout. With `CCOC(=O)Oc1ccc(CCNC(=O)[C@H](CCSC)NC(C)=O)cc1OC(=O)OCC`, the Potency result in assay [1] and in assay [2] was “inactive” each time. With `C/C(=N/NC(=O)c1ccncc1)C(=O)O`, the Potency entry in assay [1] and in assay [2] was “inactive” throughout. In the case of `CC1(C)OC(=O)Nc2ccc(Br)cc21`, the Potency result in assay [1] and in assay [2] was “inactive” each time. Regarding `CC(C(O)c1ccccc1)N(C)CCOC(c1ccccc1)c1ccccc1` (stereo unspecified), the Potency in assay [1] and in assay [2] was 16.3 µM (active) throughout. For the molecule `COc1cc(S(N)(=O)=O)cc(C(=O)O)c1OC`, the Potency result in assay [1] and in assay [2] was “inactive” in each case. On to `CCCCCCCCCCCCCCCC[N+](C)(C)Cc1ccccc1`, for which the Potency in assay [1] is 0.75 µM (active); in assay [2] it was 0.668 µM (active).

Consider `COCCOCC(OC)OC`, for which the Potency result in assay [1] and in assay [2] was “inactive” in each case. On to `C#CC(C)(CC)OC(=O)c1ccccc1C(=O)O` (stereo unspecified), for which the Potency result in assay [1] and in assay [2] was “inactive” throughout. Consider `Cc1coc2ccccc2c1=O`, for which the Potency result in assay [1] and in assay [2] was “inactive” in each case. As for `CN1CC(=O)N2[C@H](c3ccc4c(c3)OCO4)c3[nH]c4ccccc4c3C[C@@H]2C1=O`, the Potency result in assay [1] and in assay [2] was “inactive” in each case.

Turning to `Cc1ccc(-c2ccccc2C#N)cc1`, the Potency entry in assay [1] is “inactive”.

With `C[C@H](CN1CCCC1)C(=O)c1ccc(C(F)(F)F)cc1`, the Potency in assay [1] is 11.9 µM (active); in assay [2], 6.68 µM (active). For `CC(C)(C)C(O)/C=C/c1ccc2c(c1)OCO2` (stereo unspecified), in that order: “inactive” and “inactive”. Regarding `COc1ccc(-n2nc(CCC(=O)N(C)O)cc2-c2ccc(Cl)cc2)cc1`, the Potency in assay [1] is 8.41 µM (active); in assay [2], 7.5 µM (active). For `CN(C)CCCOC1(Cc2ccccc2)CCCCCC1`, in that order: “inactive” and “inactive”. For `c1ccc2c(c1)CCc1ccccc1N2`, in that order: “inactive” and “inactive”. As to `CCOC(=O)CN1CCCC1=O`, the Potency entry in assay [1] was “inactive”. As to `Clc1ccc2c(c1)Nc1ccccc1S2`, the Potency result in assay [1] and in assay [2] was “inactive” throughout. Take `CC(=O)O[C@@H]1CC2C3CCc4cc(OC(=O)c5ccccc5)ccc4C3CCC2(C)[C@H]1OC(C)=O` (stereo partly specified): the Potency result in assay [1] and in assay [2] was “inactive” throughout. As for `CCS(=O)(=O)c1ccc(OC)c(C(=O)OC)c1`, the Potency result in assay [1] and in assay [2] was “inactive” each time. Turning to `CCOc1c(N2CCOCC2)cnn(C)c1=O`, the Potency result in assay [1] and in assay [2] was “inactive” in each case. With `COc1ccc2cc(C=O)ccc2c1`, the Potency result in assay [1] and in assay [2] was “inactive” throughout. In the case of `Nc1ncnc2nc[nH]c12`, the Potency entry in assay [1] and in assay [2] was “inactive” each time. In the case of `CO[C@@]1(NC(=O)CSC[C@@H](N)C(=O)O)C(=O)N2C(C(=O)O)=C(CSc3nnnn3C)CS[C@@H]21`, the Potency entry in assay [1] and in assay [2] was “inactive” throughout. As to `CCN1CCN(c2cc(-c3ccc(F)cc3)c3c(n2)CCCCCC3)CC1`, the Potency entry in assay [1] and in assay [2] was “inactive” in each case.

Consider `COc1ccccc1OCC1CNC(=O)O1` (stereo unspecified), for which the Potency result in assay [1] and in assay [2] was “inactive” throughout. In the case of `OCCCc1ccccc1`, the Potency entry in assay [1] and in assay [2] was “inactive” throughout.

For `O=C(CS(=O)Cc1ccco1)NC/C=C\COc1cc(CN2CCCCC2)ccn1` (stereo unspecified), the Potency entry in assay [1] and in assay [2] was “inactive” throughout. With `NCC[C@H](O)C(=O)N[C@@H]1C[C@H](N)[C@@H](O[C@H]2O[C@H](CN)[C@@H](O)[C@H](O)[C@@H]2O)[C@H](O)[C@@H]1O[C@H]1O[C@H](CO)[C@@H](O)[C@H](N)[C@@H]1O`, in assay [1], the activity change, negative = viability loss is 7.89% [at 0.588 µM]. Further, the activity change, negative = cell killing in assay [2] was -24.5% [at 0.588 µM]. Turning to `OC1(c2ccccc2)CCNCC1`, the Potency entry in assay [1] and in assay [2] was “inactive” each time. Turning to `CN1CC[C@H](c2c(O)cc(O)c3c(=O)cc(-c4ccccc4Cl)oc23)[C@H](O)C1`, the Potency is 0.0211 µM (active) in assay [1] and 0.0106 µM (active) in assay [2]. The corresponding values for `CC(C)NCCCC1(C(N)=O)c2ccccc2-c2ccccc21` are “inactive” and “inactive”. In the case of `Cc1cccc(N(C)C(=S)Oc2ccc3c(c2)CCC3)c1`, the Potency entry in assay [1] and in assay [2] was “inactive” in each case. Regarding `Cc1ccc(O)cc1`, the Potency entry in assay [1] and in assay [2] was “inactive” in each case.

On to `O=C(O)c1[nH]n(-c2ccc(S(=O)(=O)O)cc2)c(=O)c1N=Nc1ccc(S(=O)(=O)O)cc1`, for which the Potency entry in assay [1] and in assay [2] was “inactive” throughout. For `CCOC(=O)C1=C(C)NC(C)=C(C(=O)OCC)C1c1ccccc1/C=C/C(=O)OC(C)(C)C`, the Potency is 21.1 µM (active) in assay [1] and 16.8 µM (active) in assay [2]. With `Cc1nc(C2CCCCC2)c(-c2ccc(S(N)(=O)=O)c(F)c2)o1`, the results for the Potency in assay [1] and in assay [2] were 11.9 µM (active) and 13.3 µM (active), respectively.

`Cc1oc(=O)oc1COC(=O)[C@@H]1N2C(=O)[C@@H](NC(=O)[C@H](N)c3ccccc3)[C@H]2SC1(C)C`: the Potency entry in assay [1] and in assay [2] was “inactive” in each case. For `COc1cc(C(=O)OC(COCCC(C)C)CN2CCOCC2)cc(OC)c1OC` (stereo unspecified), the Potency entry in assay [1] and in assay [2] was “inactive” in each case. With `NCCCC(N)CC(=O)NCC1NC(=O)C(CO)NC(=O)C(N)CNC(=O)C(C2CCN=C(N)N2)NC(=O)C(=CNC(N)=O)NC1=O` (stereo not drawn) (H-[Dap]S[Dap](ξβ3hOrn)[ΔAla(3-NHCONH2)][X10]; lactam 1-C; configuration not given here), the outcome in assay [1] and in assay [2] was “inactive [at 0.588 µM]” in each case.
